This note sets out measurements from PubChem BioAssay (NCATS).

A short description of assay [1]: S16 Schwann cell PMP22 intronic element beta-lactamase assay (AID 624044; calls by dose curve; also: nearly all actives have a fitted effect of over 15% in size; also: potency is read from the fitted curve at half-maximal effect). A digest of the protocol:
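Rat S16 Schwann cells with beta-Lac driven by a PMP22 intronic element, compound-treated 24 h at 37 °C. LiveBLAzer FRET B/G read: 460 nm normalized to potassium clavulanate vs DMSO; 535 nm FRET as viability; concentration-effect curves classified.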

The nature of assay [2]: qHTS assay for small molecule agonists of the antioxidant response element (ARE) signaling pathway (AID 651741; active = well fitted activation curve with a large enough effect in the signal ratio; the % refers to the signal ratio; also: potency is read from the fitted curve at half-maximal effect; as to activation: % of control where 0% means no effect). The procedure, abridged: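 CellSensor ARE-bla HepG2 cells (2,000/well) carrying ARE-driven beta-lactamase, exposed 16 h at 37 C. LiveBLAzer B/G FRET substrate added for 2 h at room temperature; fluorescence intensity read.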
A short description of assay [3]: qHTS assay for small molecule disruptors of the mitochondrial membrane potential - 5 hr assay (AID 651755; calls by dose curve; also: nearly all actives have a fitted effect of over 40% in size; also: potency is read from the fitted curve at half-maximal effect). A digest of the protocol: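 HepG2 cells (2,000/well), attached overnight, exposed to compound 5 hr at 37C, then Mito-MPS dye 30 min. Fluorescence read for monomers (490/535 nm) and aggregates (540/590 nm).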
A general note: qHTS replaces the single test concentration by a dilution series.

The target in assay [4] is Tumor necrosis factor (Homo sapiens) (UniProt P01375). The assay can be described thus: qHTS assay to identify small molecules that stimulate Tumor Necrosis Factor-alpha (TNF-alpha) secretion (AID 651757; active = well fitted curve in the direction sought with a large enough effect in the signal ratio; the % refers to the signal ratio; also: 0% is about no effect). The procedure, abridged: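 Read-out is HTRF, a TR-FRET sandwich of cryptate- and XL665-labeled anti-TNF-alpha antibodies detecting cytokine secreted by THP-1 cells. Cells had been incubated with test compounds at 37 C for 17 hrs beforehand.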
Tumor necrosis factor (Homo sapiens), sequence (P01375 whole entry, looked up): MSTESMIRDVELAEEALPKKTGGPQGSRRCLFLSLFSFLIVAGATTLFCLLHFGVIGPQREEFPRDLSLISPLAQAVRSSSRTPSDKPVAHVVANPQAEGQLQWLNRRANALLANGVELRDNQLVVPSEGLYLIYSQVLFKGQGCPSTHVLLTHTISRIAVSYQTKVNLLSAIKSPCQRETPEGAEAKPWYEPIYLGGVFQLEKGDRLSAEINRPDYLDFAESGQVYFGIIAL

A short description of assay [5]: qHTS assay to identify small molecules that stimulate interleukin-8 (IL-8) secretion (AID 651758; active = well fitted activation curve with a large enough effect in the signal ratio; the % refers to the signal ratio; also: 0% is about no effect). A digest of the protocol:
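THP-1 cells (2000/well) exposed to compound 16 h at 37 C; secreted IL-8 then detected by HTRF with cryptate- and XL665-labelled anti-IL-8 antibody pair after 1-3 h at room temperature.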

For assay [6], the target named is Glutaminase kidney isoform, mitochondrial (Homo sapiens) (UniProt O94925). In words: qHTS for Inhibitors of Glutaminase (GLS): LOPAC Validation (AID 624146).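 Also: glutamate product detected by oxidase and peroxidase coupled Amplex red fluorescence gain; % is scaled to controls: 0 for no effect and ±100 for the full control effect; nearly all actives have a fitted effect of over 60% in size.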 The procedure, abridged: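 Coupled fluorescence readout: glutamate oxidase/HRP/Amplex Red detect glutamate formed by hKGA from L-glutamine (1 mM solution added). Buffer 45 mM KH2PO4 pH 8.2, 0.02% Tween-20; reads at t0 and 30 min RT.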
Glutaminase kidney isoform, mitochondrial (Homo sapiens), sequence (O94925 whole entry, looked up, canonical isoform): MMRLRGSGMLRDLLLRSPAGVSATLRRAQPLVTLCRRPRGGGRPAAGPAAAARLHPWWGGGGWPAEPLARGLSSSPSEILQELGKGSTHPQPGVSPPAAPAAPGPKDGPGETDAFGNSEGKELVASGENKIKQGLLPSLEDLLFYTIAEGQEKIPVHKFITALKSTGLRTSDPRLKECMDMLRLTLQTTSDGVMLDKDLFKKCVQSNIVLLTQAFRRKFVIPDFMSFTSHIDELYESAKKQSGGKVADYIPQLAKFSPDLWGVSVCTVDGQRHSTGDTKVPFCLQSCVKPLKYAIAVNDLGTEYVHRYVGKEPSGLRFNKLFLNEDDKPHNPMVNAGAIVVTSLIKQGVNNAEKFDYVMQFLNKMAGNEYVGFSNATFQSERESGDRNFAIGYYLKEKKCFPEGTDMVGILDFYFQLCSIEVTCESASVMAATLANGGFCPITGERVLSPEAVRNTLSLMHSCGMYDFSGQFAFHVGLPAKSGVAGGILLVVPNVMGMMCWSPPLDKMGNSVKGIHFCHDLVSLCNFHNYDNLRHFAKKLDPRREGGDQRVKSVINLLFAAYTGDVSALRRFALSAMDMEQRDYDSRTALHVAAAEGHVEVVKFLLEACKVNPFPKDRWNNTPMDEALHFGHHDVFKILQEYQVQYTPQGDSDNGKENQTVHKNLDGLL

Assay [7] is described as follows: qHTS of Trypanosoma Brucei Inhibitors: LOPAC Validation (AID 624147). Also: 0% is about no effect. The procedure, abridged:
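Readout: single end-point luminescence (Kinase-Glo Plus, 10 min). Reaction conditions were TbPYK/substrate plus 130 uM ADP, 45 min at RT, pH 7.2 TEA buffer. No-enzyme wells served as controls, and data were normalized before concentration-response fitting.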

The target of assay [8] is Glucagon-like peptide 1 receptor (Homo sapiens) (UniProt P43220). The assay can be described thus: qHTS of GLP-1 Receptor Agonists: LOPAC Validation (AID 624148).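 Also: 0% is about no effect; higher luminescence signal means agonism.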 A digest of the protocol: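 HEK293 cells stably co-expressing GLP-1R and a cAMP-responsive luciferase reporter, plated 12 hours before compound, then incubated 4-6 hr at 37 deg C. Luminescence read 12 min after detection reagent.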
Glucagon-like peptide 1 receptor (Homo sapiens), sequence (P43220 whole entry, looked up): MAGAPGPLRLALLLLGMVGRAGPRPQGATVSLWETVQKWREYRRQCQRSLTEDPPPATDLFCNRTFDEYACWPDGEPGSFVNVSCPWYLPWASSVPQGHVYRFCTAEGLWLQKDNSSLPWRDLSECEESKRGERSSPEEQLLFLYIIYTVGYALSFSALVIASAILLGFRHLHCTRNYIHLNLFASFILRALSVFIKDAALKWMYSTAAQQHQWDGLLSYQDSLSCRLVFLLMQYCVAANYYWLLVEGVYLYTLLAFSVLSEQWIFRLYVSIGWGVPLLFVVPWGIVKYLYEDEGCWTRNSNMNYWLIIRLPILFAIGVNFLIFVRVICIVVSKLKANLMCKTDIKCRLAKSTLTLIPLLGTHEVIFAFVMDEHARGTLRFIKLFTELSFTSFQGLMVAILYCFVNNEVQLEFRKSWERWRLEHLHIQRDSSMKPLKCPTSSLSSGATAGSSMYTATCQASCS

Assay [9] is described as follows: qHTS of Nrf2 Activators: LOPAC Validation (AID 624149). Also: 0% is about no effect. The procedure, abridged: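 Luminescence read-out of ARE-luciferase activation: AREc32_Fluc cells treated with compounds for 24 hr at 37 deg C, then lysed with Steady-Glo for 30 min at room temperature before reading.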
Assay [10] is described as follows: HTS Assay for Allosteric Antagonists of the Human D2 Dopamine Receptor: Hit Validation in HTRF (AID 624455).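 Also: stable D1 dopamine receptor cell line scored for blocking the D1 response; % is scaled to controls: 0 for no effect and ±100 for the full control effect.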 The procedure, abridged:
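First, antagonism was screened by calcium flux in a force-coupled, inducible Hek293 Trex D2 line challenged with EC80 dopamine. Hits then went into an HTRF assay in cells stably expressing D1, testing inhibition of the D1 response.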
Background: Time-resolved FRET reads energy transfer from a long-lived donor to a nearby acceptor.

The nature of assay [11]: qHTS assay for small molecule activators of the p53 signaling pathway (AID 651743; active = well fitted activation curve with a large enough effect in the signal ratio, not every such curve was filed as active; the % refers to the signal ratio; also: % of control where 0% means no effect). The note with it: HCT-116 p53RE-bla, beta-lactamase FRET ratio, 16 h; stronger effect = higher value. The procedure, abridged: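 p53RE-bla HCT-116 cells carrying a beta-lactamase reporter under p53 response elements were exposed to compounds for 16 hours at 37 C. Reporter activity read as fluorescence after 2 hours at room temperature with LiveBLAzer B/G FRET substrate.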

The nature of assay [12]: qHTS assay for small molecule activators of the nuclear factor-kappa B (NF-kB) signaling pathway (AID 651749; active = well fitted activation curve with a large enough effect in the signal ratio; the % refers to the signal ratio; also: % of control where 0% means no effect). Particulars: NF-kB-bla ME-180 cells, beta-lactamase FRET ratio, 16 h; stronger effect = higher value. The procedure, abridged: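 NF-kB-bla ME-180 cells carrying a beta-lactamase reporter under an NF-kB response element, 2,000 cells/well, exposed to compound for 16 hr at 37C; FRET-based beta-lactamase fluorescence read-out of pathway activation.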

Assay [13] can be described thus: qHTS assay for small molecule disruptors of the mitochondrial membrane potential - 1 hr assay (AID 651754; calls by dose curve; also: potency is read from the fitted curve at half-maximal effect; nearly all actives have a fitted effect of over 35% in size). The procedure, abridged:
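HepG2, 2,000 cells/well, overnight attachment; cpd or DMSO 1 hr, 37C/5% CO2; Mito-MPS dye 30 min, 37C; fluorescence monomer (490/535) and aggregate (540/590).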

Assay [14] can be described thus: Cytotoxicity counterscreen for NFkB agonists and antagonists (AID 624476).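 Also: cells exposed to compound for 48 hours.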 Also: potency is read from the fitted curve at half-maximal effect. A general note: A counterscreen serves to expose hits that act by an unwanted route or on another target.
Assay [15] can be described thus: qHTS Assay for Identification of Small Molecule Agonists for NFkB Signaling Pathway. (AID 624478).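 Also: compounds tested together with TNF alpha at its EC50 of 10 pM; 0% is about no effect.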 A digest of the protocol: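 ME-180 cervical carcinoma, stable NFkB-RE beta-lactamase reporter; 1000 cells/well, overnight attachment; cpd + TNF alpha 10 pM final, 5 h 37 C; LiveBLAzer 2 h RT; FRET 460/530 nm, ex 405 nm.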
A short description of assay [16]: qHTS Assay for Identification of Small Molecule Antagonists for NFkB Signaling Pathway. (AID 624479; calls by dose curve;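 also: pathway stimulated with TNF alpha; % is scaled to controls: 0 for no effect and ±100 for the full control effect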).
Assay [17] in a line: Cell Proliferation Assay against the TMD8 Cell Line (AID 651645).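 Also: cells exposed to compound for 48 h before reading.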 Particulars: TMD8 DLBCL cell line proliferation/viability; at 46.1 µM (top of the series) unless noted. The procedure, abridged:
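500 TMD8 cells/well, RPMI + Glutamax, no phenol red, 5% FBS; cpd added immediately; 48 h, 37C, 5% CO2; CellTiter-Glo, luminescence. Controls: DMSO = 100%, bortezomib 9.2 uM final = 0%.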

Assay [18] in a line: Cell Proliferation Assay against the HBL1 Cell Line (AID 651646).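 Also: cells exposed to compound for 48 h before reading.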 Particulars: HBL1 DLBCL cells; at 46.1 µM (top of the series) unless noted. The procedure, abridged: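 HBL1 ABC DLBCL cells, 500/well in RPMI with 5% FBS, treated for 48 h at 37C. Viability read by CellTiter-Glo luminescence, normalized to DMSO as 100% and 9.2 uM bortezomib as 0%.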
A short description of assay [19]: Cell Proliferation Assay against the TMD8 Cell Line (Caspase readout at 16 hrs) (AID 651712). Also: potency is read from the fitted curve at half-maximal effect. The procedure, abridged:
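TMD8 cells in RPMI with 5% FBS were treated with compound for 16 h at 37 C, then caspase 3/7 activation was read by Caspase-Glo luminescence. Percent activity was scaled to DMSO (0%) and 9.2 uM bortezomib final (100%).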

The nature of assay [20]: Cell Proliferation Assay against the TMD8 Cell Line (Caspase readout at 8 hrs) (AID 651713).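 Also: 0% = DMSO and 100% = 9.2 µM bortezomib caspase signal.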 A digest of the protocol:
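Seed log-phase TMD8 cells, add compound by pin tool, incubate 8 h at 37C under 5% CO2, equilibrate to room temperature, add Caspase-Glo, wait 15 min, read luminescence; percent activity uses DMSO and 9.2 uM bortezomib controls.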

SMILES strings stand for the structures. Where “and” joins values, the source holds several entries; their conditions need not be identical. Identical values can stand only once. Results filed as inconclusive are left out. Calls of active or inactive are those of the source. Unless noted, calls follow the shape of the dose curve; as a rule, active = well fitted curve in the direction sought with a large enough effect; inconclusive = small, poorly fitted or top-dose-only effect, or another doubt; inactive = no such curve, though single readings can be large; an effect the other way counts as inactive or inconclusive.

Take `O=c1[nH]cnc2c1ncn2[C@H]1CC[C@@H](CO)O1`: the Potency result in [1], in assay [2] and in assay [3] was “inactive” in each case. The compound was classed as inactive in assay [4] and in [5].

As to `COCCCCC(=NOCCN)c1ccc(C(F)(F)F)cc1`, in assay [1], the Potency entry is “inactive”.

For `CCCCCN(C)CCC(O)(P(=O)(O)O)P(=O)(O)O`, the Potency entry in assay [1] and in assay [6] was “inactive” throughout. The compound was called inactive in assay [7], in assay [8], in [9] and in assay [10].

In the case of `CCCNC(=O)NS(=O)(=O)c1ccc(Cl)cc1`, the Potency result in assay [6] and in assay [2] was “inactive” each time. Also, the compound was classed as inactive in [7], in assay [8], in [9], in assay [10] and in assay [4]. Besides, the activation in [11] is -1.07% (inactive) and -0.555% (inactive); in [12] it was -1.46% (inactive) and -0.938% (inactive).

For `CC(=O)N[C@@H](CS)C(=O)O`, the Potency entry in assay [6] and in assay [2] was “inactive” each time. The outcome in assay [7], in assay [8], in [9] and in assay [10] was inactive. Further, the activation in assay [11] was 0.943% (inactive).

Take `CC1(C)O[C@H]2C[C@@H]3[C@H]4CCC5=CC(=O)C=C[C@]5(C)[C@@]4(F)[C@@H](O)C[C@]3(C)[C@]2(C(=O)CO)O1`: in assay [1], the Potency entry is “inactive”.

For the compound `COc1ccccc1N1CCN(CCCNc2cc(=O)n(C)c(=O)n2C)CC1`, the Potency result in assay [6] is “inactive”. Besides, the result in assay [7], in assay [8], in [9] and in assay [10] was inactive.

Consider `O=c1c(-c2ccc(O)cc2)coc2cc(O)ccc12`, for which the Potency result in assay [6] is “inactive”. The compound was called inactive in [7], in assay [8], in assay [9], in [10] and in assay [4]. Besides, the Potency in assay [2] was 27.3 µM (active) and 42.2 µM (active); in [13], 18.8 µM (active); in [3], 21.1 µM (active). The activation was -1.55% (inactive) and 1.43% (inactive) in [11]; -0.613% (inactive) and -0.223% (inactive) in [12].

`O=C(CCCCCCC(=O)Nc1ccccc1)NO`: the Potency in assay [1] is 2.24 µM (active); in [14] it was 38.2 µM (active); in assay [19] it was 0.429 µM (active). The compound was called inactive in [15]. Also, the Potency entry in assay [16] and in [20] was “inactive” throughout. Further, in assay [17], the viability (% of control) was 2.92% [at 92.2 µM]. For the same compound, the viability, percent of control in [18] was found to be 3.42% [at 92.2 µM].

With `C[N+](C)(C)CCCCCC[N+](C)(C)C`, the Potency entry in [6] is “inactive”. Besides, the compound was called inactive in assay [7], in assay [8], in assay [9] and in assay [10].

In the case of `O=C(NCCN1CCOCC1)c1ccc(Cl)cc1`, the Potency result in assay [6] is “inactive”. Further, the compound was called inactive in assay [7], in assay [8], in [9] and in [10].

With `CCN1CCC[C@H]1CNC(=O)c1cc(S(N)(=O)=O)ccc1OC`, the Potency result in assay [6] is “inactive”. Moreover, the call in [7], in assay [8], in [9] and in assay [10] was inactive.

`CC(=O)O[C@]1(C(C)=O)CC[C@H]2[C@@H]3C=C(Cl)C4=CC(=O)[C@@H]5C[C@@H]5[C@]4(C)[C@H]3CC[C@@]21C`: the Potency result in [6] was “inactive”. The result in assay [7], in assay [8], in [9], in assay [10] and in assay [4] was inactive. In [2], the Potency was 54.5 µM (active) and 42.2 µM (active). In addition, in assay [12], the activation is -2.59% (inactive) and -0.559% (inactive).

With `COc1cc2ncnc(Nc3ccc(F)c(Cl)c3)c2cc1OCCCN1CCOCC1`, the Potency entry in assay [1] and in assay [14] was “inactive” in each case. Further, the compound was called inactive in [15]. The viability (% of control) in assay [17] stood at 50.3%. Also, the viability, percent of control in assay [18] amounted to 40.3%.

On to `NCCS`, for which the Potency entry in assay [6] is “inactive”. Also, the outcome in assay [7], in assay [8], in assay [9] and in assay [10] was inactive.

Regarding `Cc1cccc(C)c1OCC(C)N` (configuration not stated), in assay [6], the Potency result was “inactive”. Further, the compound was classed as inactive in [7], in assay [8], in [9] and in assay [10].

With `O=C1NCC2(CCN(CCc3ccccc3)CC2)O1`, in [1], the Potency entry was “inactive”. Moreover, the compound was called inactive in assay [7], in assay [8], in [9] and in [10].

As for `COC(=O)[C@@H]1[C@H]2C[C@H]3c4[nH]c5ccccc5c4CCN3C[C@@H]2CC[C@@H]1O`, the Potency entry in [6] was “inactive”. Also, the compound was classed as inactive in assay [7], in assay [8], in assay [9] and in assay [10].

Consider `CCN(CC)CCOC(=O)c1ccc(N)cc1`, for which the Potency entry in assay [6] is “inactive”. Further, the call in assay [7], in assay [8], in assay [9] and in assay [10] was inactive.

With `Clc1ccc(Cn2c(CN3CCCC3)nc3ccccc32)cc1`, the Potency entry in assay [1] and in assay [6] was “inactive” each time. Besides, the compound was classed as inactive in [7], in [8], in [9] and in assay [10].

Take `CCOC(=O)O[C@]1(C(=O)OCCl)CC[C@@H]2[C@H]3CCC4=CC(=O)C=C[C@]4(C)[C@@H]3[C@@H](O)C[C@@]21C`: the Potency entry in assay [1] was “inactive”.

For `CC(=O)CCCCn1c(=O)c2c(ncn2C)n(C)c1=O`, the Potency result in [6] is “inactive”. Also, the call in assay [7], in assay [8] and in [9] was inactive.
